# Reference: publication PMC7862700, “An all-to-all approach to the identification of sequence-specific readers for epigenetic DNA modifications on cytosine”
# Assays:
# Experiment in all cases: DAPPL (digital affinity profiling via proximity ligation, sequencing); 10 mM Tris-HCl pH 7.5, 50 mM NaCl, 1 mM DTT, 4% glycerol, room temperature, 30 min; GST-TFs on glutathione beads, 16-mer random dsDNA library, 0.1% formaldehyde crosslink after washing; high values mean tight binding
# Details in all cases: protein: recombinant; tags: N-terminal GST; dsDNA, one strand shown
# ETV1 = ETV1 (Homo sapiens, UniProt P50549 1-477)
# Outline: (§1)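 Binding signal is each hexamer's read frequency for a factor divided by its frequency in the tag-only sample. The factors were GST-fused human transcription factors from yeast, captured on glutathione beads, DNA-barcoded and pooled with that sample. Pools were incubated with 200 nmole of a random double-stranded 16-mer DNA library in Tris/NaCl/DTT/glycerol buffer at room temperature for 30 min, then washed, crosslinked with 0.1% formaldehyde, proximity-ligated with BsaI/T4 ligase (1 h, 37 °C), PCR-amplified and sequenced on an Illumina NextSeq500.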
# ERF = biological target: T1, ERF (Homo sapiens, UniProt P50548 1-548)
# T1 sequence: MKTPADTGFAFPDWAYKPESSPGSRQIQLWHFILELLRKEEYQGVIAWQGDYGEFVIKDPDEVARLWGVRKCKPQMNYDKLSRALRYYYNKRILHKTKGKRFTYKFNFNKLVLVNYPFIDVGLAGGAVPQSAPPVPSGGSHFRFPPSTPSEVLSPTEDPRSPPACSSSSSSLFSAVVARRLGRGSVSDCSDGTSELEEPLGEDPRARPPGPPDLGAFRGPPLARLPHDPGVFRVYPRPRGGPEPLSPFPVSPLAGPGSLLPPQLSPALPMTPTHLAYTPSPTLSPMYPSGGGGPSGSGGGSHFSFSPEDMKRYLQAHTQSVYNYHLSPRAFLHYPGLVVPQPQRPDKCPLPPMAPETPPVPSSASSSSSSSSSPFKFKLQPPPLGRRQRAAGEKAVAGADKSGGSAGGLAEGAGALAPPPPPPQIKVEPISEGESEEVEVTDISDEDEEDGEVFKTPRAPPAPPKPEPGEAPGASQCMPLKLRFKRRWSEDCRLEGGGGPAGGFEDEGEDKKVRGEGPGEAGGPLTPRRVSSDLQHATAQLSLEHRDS
# Outline: as §1
# ETV3L = biological target: T2, ETV3L (Homo sapiens, UniProt Q6ZN32 1-361)
# T2 sequence: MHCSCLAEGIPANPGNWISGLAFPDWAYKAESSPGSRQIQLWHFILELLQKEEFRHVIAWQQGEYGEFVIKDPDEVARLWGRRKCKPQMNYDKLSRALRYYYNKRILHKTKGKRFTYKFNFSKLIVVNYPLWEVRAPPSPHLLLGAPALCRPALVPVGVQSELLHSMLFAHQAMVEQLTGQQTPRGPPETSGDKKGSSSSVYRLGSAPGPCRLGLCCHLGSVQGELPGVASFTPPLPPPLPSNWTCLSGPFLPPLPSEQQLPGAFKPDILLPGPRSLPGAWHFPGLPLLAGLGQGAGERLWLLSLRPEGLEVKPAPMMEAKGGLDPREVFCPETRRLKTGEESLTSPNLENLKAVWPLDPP
# Outline: as §1
# ETS2 = biological target: T3, ETS2 (Homo sapiens, UniProt P15036 1-469)
# T3 sequence: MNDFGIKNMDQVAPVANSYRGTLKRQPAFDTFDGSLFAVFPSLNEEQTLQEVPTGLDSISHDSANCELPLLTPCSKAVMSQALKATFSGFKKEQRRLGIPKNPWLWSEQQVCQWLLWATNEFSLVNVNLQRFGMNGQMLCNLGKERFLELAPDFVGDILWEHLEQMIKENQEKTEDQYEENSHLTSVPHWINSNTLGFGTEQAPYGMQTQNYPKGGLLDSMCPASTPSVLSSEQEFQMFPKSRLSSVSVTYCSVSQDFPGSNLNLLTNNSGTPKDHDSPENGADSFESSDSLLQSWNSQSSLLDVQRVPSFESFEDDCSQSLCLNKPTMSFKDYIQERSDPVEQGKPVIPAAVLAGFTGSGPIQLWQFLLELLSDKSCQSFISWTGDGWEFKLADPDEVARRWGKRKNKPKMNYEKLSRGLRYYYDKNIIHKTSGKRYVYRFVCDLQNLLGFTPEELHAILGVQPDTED
# Outline: as §1
# SPDEF = biological target: T4, SPDEF (Homo sapiens, UniProt O95238 1-335)
# T4 sequence: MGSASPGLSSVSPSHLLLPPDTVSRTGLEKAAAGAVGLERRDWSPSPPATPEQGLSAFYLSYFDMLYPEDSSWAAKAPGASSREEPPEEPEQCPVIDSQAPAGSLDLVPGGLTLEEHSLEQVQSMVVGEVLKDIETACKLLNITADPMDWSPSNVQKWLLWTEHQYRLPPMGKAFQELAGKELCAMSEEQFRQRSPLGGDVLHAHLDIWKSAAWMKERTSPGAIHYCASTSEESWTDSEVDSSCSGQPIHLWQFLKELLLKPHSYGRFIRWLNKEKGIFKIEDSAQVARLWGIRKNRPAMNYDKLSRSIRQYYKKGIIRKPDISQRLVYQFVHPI
# Outline: as §1
# ETV7 = biological target: T5, ETV7 (Homo sapiens, UniProt Q9Y603 1-341)
# T5 sequence: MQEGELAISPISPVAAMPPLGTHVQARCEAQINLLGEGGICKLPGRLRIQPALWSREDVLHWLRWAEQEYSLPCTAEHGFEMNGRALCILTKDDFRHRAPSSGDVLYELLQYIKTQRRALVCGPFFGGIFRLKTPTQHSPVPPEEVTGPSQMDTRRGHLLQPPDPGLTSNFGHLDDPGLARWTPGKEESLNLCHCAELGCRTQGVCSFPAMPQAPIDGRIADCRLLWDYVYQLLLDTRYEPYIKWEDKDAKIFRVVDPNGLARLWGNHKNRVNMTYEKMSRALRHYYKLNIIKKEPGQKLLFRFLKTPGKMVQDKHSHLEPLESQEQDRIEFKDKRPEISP
# Outline: as §1
# ELF5 = biological target: T6, ELF5 (Homo sapiens, UniProt Q9UKW6-2 1-255)
# T6 sequence: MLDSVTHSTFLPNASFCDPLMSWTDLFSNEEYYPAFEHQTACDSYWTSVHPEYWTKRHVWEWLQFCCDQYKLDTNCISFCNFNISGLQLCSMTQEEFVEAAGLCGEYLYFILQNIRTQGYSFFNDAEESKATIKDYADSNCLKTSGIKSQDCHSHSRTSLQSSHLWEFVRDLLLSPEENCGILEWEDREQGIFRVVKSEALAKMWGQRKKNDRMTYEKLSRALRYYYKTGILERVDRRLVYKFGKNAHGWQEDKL
# Outline: as §1
# ETV3 = biological target: T7, ETV3 (Homo sapiens, UniProt P41162-2 1-143)
# T7 sequence: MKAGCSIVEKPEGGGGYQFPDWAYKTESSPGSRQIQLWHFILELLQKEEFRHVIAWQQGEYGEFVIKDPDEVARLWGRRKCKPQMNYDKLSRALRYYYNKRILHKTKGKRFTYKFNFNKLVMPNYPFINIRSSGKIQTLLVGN
# Outline: as §1
# ETV6 = ETV6 (Homo sapiens, UniProt P41212 1-452)
# Outline: as §1
# ETV6, sequence (P41212 whole entry): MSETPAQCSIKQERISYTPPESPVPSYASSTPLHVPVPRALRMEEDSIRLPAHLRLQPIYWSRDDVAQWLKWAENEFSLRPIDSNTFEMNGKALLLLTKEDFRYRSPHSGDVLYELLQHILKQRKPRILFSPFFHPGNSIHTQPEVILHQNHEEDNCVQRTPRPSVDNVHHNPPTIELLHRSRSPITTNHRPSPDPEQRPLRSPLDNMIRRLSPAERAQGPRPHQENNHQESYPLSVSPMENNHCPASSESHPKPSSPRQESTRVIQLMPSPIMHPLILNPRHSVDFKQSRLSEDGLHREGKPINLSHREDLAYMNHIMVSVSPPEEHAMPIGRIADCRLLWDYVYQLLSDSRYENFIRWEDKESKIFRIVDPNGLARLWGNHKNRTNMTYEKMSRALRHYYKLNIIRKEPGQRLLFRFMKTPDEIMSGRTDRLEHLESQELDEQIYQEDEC
# ETV1, sequence (P50549 whole entry, the tested form may be a part): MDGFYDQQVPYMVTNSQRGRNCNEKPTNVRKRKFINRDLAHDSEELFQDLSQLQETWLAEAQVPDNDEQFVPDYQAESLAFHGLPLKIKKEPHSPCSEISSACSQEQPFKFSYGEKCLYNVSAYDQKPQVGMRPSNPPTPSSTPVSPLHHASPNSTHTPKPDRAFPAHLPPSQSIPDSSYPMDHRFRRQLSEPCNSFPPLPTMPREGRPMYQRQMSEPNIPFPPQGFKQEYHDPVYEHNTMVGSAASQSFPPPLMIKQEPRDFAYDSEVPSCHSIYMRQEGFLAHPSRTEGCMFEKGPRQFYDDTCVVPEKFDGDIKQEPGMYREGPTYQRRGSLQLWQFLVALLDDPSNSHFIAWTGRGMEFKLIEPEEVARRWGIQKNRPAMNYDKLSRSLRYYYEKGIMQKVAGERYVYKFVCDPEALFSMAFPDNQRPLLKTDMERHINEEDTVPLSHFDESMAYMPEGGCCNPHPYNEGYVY
sequence,measurement,setting,value
ATACAT,binding signal,ETV1,"1.33 fold enrichment (6-mer frequency, TF over GST control)"
same,binding signal,ERF,"1.27 fold enrichment (6-mer frequency, TF over GST control)"
same,binding signal,ETV3L,"1.2 fold enrichment (6-mer frequency, TF over GST control)"
same,binding signal,ETS2,"1.24 fold enrichment (6-mer frequency, TF over GST control)"
same,binding signal,SPDEF,"1.6 fold enrichment (6-mer frequency, TF over GST control)"
same,binding signal,ETV7,"1.36 fold enrichment (6-mer frequency, TF over GST control)"
same,binding signal,ELF5,"1.29 fold enrichment (6-mer frequency, TF over GST control)"
same,binding signal,ETV3,"1.26 fold enrichment (6-mer frequency, TF over GST control)"
same,binding signal,ETV6,"1.28 fold enrichment (6-mer frequency, TF over GST control)"
